KLK7 zymogen act: activates the human kallikrein-7 zymogen. 370,000 tested, 0.9% active. P49862. activation, % at 7 µM. purified proKLK7, EDANS-DABCYL substrate fluorescence; 100% is mature enzyme control, 0% vehicle;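 active means activation above the mean of all tested compounds plus 3 SD, computed per campaign excluding outliers beyond control limits, cut at about 13% in these data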
ADAM10 inh: inhibits human ADAM10 | recombinant ADAM10, EDANS/DABCYL FRET peptide cleavage, 3 h | inhibition, % at 7 µM | 370,000 tested, 0.62% active | O14672 | AID 720582;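 active means inhibition above a per-campaign cutoff equal to the mean of compounds falling between control-based bounds plus 3 SD, cut at about 20% in these data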;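 further: 0% = DMSO wells while the 100% control is not disclosed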
Target sequence (O14672 214-748 limits assumed): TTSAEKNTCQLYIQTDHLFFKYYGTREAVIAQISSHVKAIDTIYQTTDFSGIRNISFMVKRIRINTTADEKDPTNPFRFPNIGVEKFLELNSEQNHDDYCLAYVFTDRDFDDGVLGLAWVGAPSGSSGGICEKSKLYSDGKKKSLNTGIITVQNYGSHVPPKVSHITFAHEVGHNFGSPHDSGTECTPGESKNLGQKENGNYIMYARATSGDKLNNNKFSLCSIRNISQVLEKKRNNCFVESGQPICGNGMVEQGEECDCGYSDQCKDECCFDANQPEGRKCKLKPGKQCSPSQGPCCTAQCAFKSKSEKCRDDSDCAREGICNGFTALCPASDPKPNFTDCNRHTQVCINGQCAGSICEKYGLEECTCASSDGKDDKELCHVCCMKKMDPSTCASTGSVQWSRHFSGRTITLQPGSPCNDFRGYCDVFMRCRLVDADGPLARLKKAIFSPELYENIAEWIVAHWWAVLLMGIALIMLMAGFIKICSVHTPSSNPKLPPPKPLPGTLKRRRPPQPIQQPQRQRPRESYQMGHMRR
AHR activator: activators of human aryl hydrocarbon receptor | P35869 | AHR-responsive luciferase reporter cells, luminescence | activation, % at 5 µM | 320,000 tested, 2.5% active | AID 2796; in the data active means activation above about 47%;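 further: 0% = vehicle wells and 100% = reference agonist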
rCAG RNA binder: r(CAG) repeat RNA binding; TO-PRO-1 dye displacement fluorescence; inhibition, % at 3 µM; 370,000 tested, 1.3% active; AID 651821;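 active means inhibition above the plate cutoff, the mean of all test compounds on that plate plus 3 SD, cut at about 35% in these data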;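 further: 0% = DMSO alone and 100% = 100 µM mitoxantrone as full dye displacement; higher means more dye released from RNA so lower well fluorescence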
NR3A LBD binder: modulates the human NR3A ligand-binding domain | NR3A LBD differential scanning fluorimetry, Tm shift; 0% = protein alone, 100% = glycine-bound protein | Tm shift relative to glycine control, % at 25 µM | 340,000 tested, 2.5% active | AID 1259313;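 active means melting temperature shift of at least 10% of the positive control shift, at one fixed dose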
ADAM17 inh: inhibits human ADAM17 | P78536 | recombinant ADAM17, EDANS/DABCYL FRET peptide cleavage | inhibition, % at 6.95 µM | 370,000 tested, 0.83% active;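 active means inhibition above the mean of compounds lying between control limits plus 3 SD, set per campaign, cut at about 8.5% in these data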;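 further: 0% = DMSO-only wells as the low control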
rCAG binder conf: r(CAG) RNA repeat binding, confirmation; 4,300 tested, 70% active; TO-PRO-1 dye displacement fluorescence; shares compounds with rCAG RNA binder; inhibition, % at 3 µM;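 active means inhibition above a per-plate cutoff, the mean inhibition of sample wells plus 3 SD, cut at about 35% in these data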;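 further: loss of TO-PRO-1 fluorescence as compound displaces dye from 1x1 AA loop RNA; 0% = DMSO only wells and 100% = 100 µM mitoxantrone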
DNA CAG counter: counter-screen for rCAG RNA binders: DNA CAG dye complex inhibitors. shares compounds with rCAG RNA binder. d(CAG) DNA oligo TO-PRO-1 dye displacement, fluorescence. inhibition, % at 3 µM. 4,300 tested, 94% active. AID 652068;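 active means inhibition above its plate's cutoff, the mean test-well inhibition plus 3 SD, cut at about 4.8% in these data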;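 further: 0% = DNA dye mix with DMSO and 100% = 100 µM mitoxantrone; hits displace the dye from DNA and so lower well fluorescence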
KLK7 act conf: proKLK7 activation, confirmation; shares compounds with KLK7 zymogen act; 3,200 tested, 68% active; purified proKLK7, EDANS-DABCYL substrate fluorescence; scaled: vehicle 0, mature enzyme 100; activation, % at 7 µM;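 active means activation, as change over the incubation, above the mean of all tested compounds plus 3 SD, cut at about 13% in these data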
EDANS interfere: optically interferes with EDANS-DABCYL signal, flagging KLK7 hits; shares compounds with KLK7 zymogen act; EDANS-DABCYL substrate fluorescence interference, no enzyme, 4 h; solvent 0%, active enzyme control 100%; activation, % at 7 µM; 3,200 tested, 80% active; AID 686952;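 active means activation above the all-compound mean plus 3 SD, ignoring values outside control-based bounds, cut at about 4.8% in these data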;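 further: value is the 4 h activation minus the activation read at time zero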
EDANS interf: optically interferes with EDANS-DABCYL fluorescence, kallikrein-7 activator counter-screen; shares compounds with KLK7 zymogen act; EDANS-DABCYL peptide fluorescence interference, no enzyme; EC50, µM; 250 tested, 20% active; AID 720493;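 active means compounds that raise the fluorescence signal in this interference counterscreen, with EC50 at or below 10 µM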;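 further: intact quenched peptide substrate alone read at 355 nm excitation and 520 nm emission; signal is fluorescence gain from T0 to T4 after four hours at room temperature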
* hit, by the source's call; i = inactive; · = not tested or not shown. Most compounds without a hit are left out; they make up all but 7% or so of the library.

SMILES	KLK7 zymogen act	ADAM10 inh	AHR activator	rCAG RNA binder	NR3A LBD binder	ADAM17 inh	rCAG binder conf	DNA CAG counter	KLK7 act conf	EDANS interfere	others
CC(=O)Nc1ccc(C=NNc2ccc([N+](=O)[O-])cc2S(=O)(=O)Nc2ccccc2C(=O)O)cc1	-0.6	-1.5	-1.3	57.0*	29.0*	2.9	88.7*	64.8*	·	·
COC(=O)[C@H](C(C)C)N(CCc1cn(CC2CCCCC2)nn1)S(=O)(=O)c1ccccc1Br	0.6	3.3	·	5.7	·	0.1	·	·	·	·
Cc1nnc(NC(=O)c2cc(-c3ccco3)nc3ccccc23)s1	23.5*	-248.1	23.3	37.2*	·	-74.2	18.2	8.7*	4.5	9.9*
CC(C)(C)c1ccc(OC(=O)Nc2ccc(O)c(C(=O)O)c2)cc1	12.7*	-135.4	-6.7	53.5*	-15.8	-64.3	36.7*	11.4*	14.4*	12.4*
CN1C(=O)C[C@@](C#N)(C(=O)NCC(F)(F)F)[C@H]1c1ccccc1	-0.2	-1.0	·	2.0	·	0.8	·	·	·	·
CN1CC(c2ccccn2)C2(SC(=S)N(Cc3ccccc3)C2=O)C12C(=O)Nc1ccccc12 (stereo not given)	-0.3	-2.5	4.0	2.5	-3.6	-7.6	·	·	·	·
O=C(Nc1ccon1)c1cccc(S(=O)(=O)N2CCCCC2)c1	-0.8	-0.1	10.8	-2.8	0.2	5.6	·	·	·	·
Cc1ccccc1S(=O)(=O)N1[C@@H](c2ccc(Cl)cc2)C(C(=O)O)=CC[C@H]1c1ccc(Cl)cc1	-0.2	18.4	-1.4	79.9*	0.2	4.0	79.6*	39.9*	·	·
COc1ccc(CNC(=O)CN(C(=O)CCC(=O)Nc2nccs2)c2cccc(C)c2)cc1	-0.5	7.4	4.9	-6.9	-1.0	-5.1	·	·	·	·
CCOc1cc(/C=C(/C#N)c2ccc(F)cc2)ccc1OCc1ccc(C(=O)O)o1	-1.1	-4.9	-2.3	69.4*	-0.2	-4.3	68.2*	28.6*	·	·
Cc1cc(-c2nc3cccnc3s2)ccc1NS(=O)(=O)c1cccs1	71.4*	i	69.6*	49.8*	-6.2	i	37.1*	11.3*	66.0*	56.8*
COc1ccc(/C=N/n2nnnc2N)c(OC)c1	-0.8	-11.0	·	2.7	0.6	0.5	·	·	·	·
COc1ccc(-n2c(O)c(/C=N/NS(=O)(=O)c3ccc(C)cc3)c3ccccc3c2=O)cc1OC	48.4*	-111.2	0.9	66.2*	2.2	-47.4	59.4*	24.1*	-0.4	0.4
O=C(CSc1nc(O)c(Cc2ccccc2)c(=O)[nH]1)Nc1nnc(SCc2ccccc2)s1	-0.2	-2.9	-0.2	52.8*	-9.9	-0.7	28.4	7.5*	·	·
COc1ccccc1N=c1oc2cc(O)ccc2cc1C(N)=O	38.8*	i	23.2	40.0*	-9.8	i	5.9	2.0	18.2*	22.9*
OCCCn1c(CCNc2nc(-c3ccc(Cl)cc3)cs2)nc2cc(C(F)(F)F)ccc21	-0.2	4.2	41.2	1.8	5.9	2.4	·	·	·	·
O=C1CC(c2ccccc2)CC(O)=C1C=Nc1ccccc1Cl (stereo not given)	0.0	-5.0	6.5	5.0	7.4	-3.3	·	·	·	·
Cc1ccc(NC(=S)NNc2ccc(C(=O)O)cc2[N+](=O)[O-])cc1C	0.2	2.8	6.8	35.4*	-3.8	-0.9	22.9	10.1*	·	·
FC(F)(F)c1ccccc1/C=N/n1c(COc2ccccc2)n[nH]c1=S	-0.3	7.6	2.8	44.5*	-8.4	0.3	27.9	5.5*	·	·
Cc1cc(=O)oc2c3c(cc(OCC(=O)NC(Cc4ccc(Cl)cc4)C(=O)O)c12)OC(C)(C)CC3 (stereo not given)	13.4*	i	-0.8	45.9*	-1.8	i	53.2*	17.2*	8.3	3.4
Cc1oc2c(cc(NS(=O)(=O)c3ccc4c5c(cccc35)C(=O)N4)c3ccccc32)c1C(=O)OC(C)C	23.9*	-145.7	73.6*	36.6*	9.7	-59.4	38.1*	17.4*	56.9*	52.6*
Cc1cc(NC(=O)c2cccnc2)ccc1NC(=O)c1cc2ccccc2o1	-1.5	-5.8	-4.4	-3.0	4.5	-1.8	·	·	·	·
Cc1ccc(Sc2ccc(S(=O)(=O)Nc3ccc(CC(=O)O)cc3)cc2)cc1C	-0.1	-4.8	-1.6	51.9*	-12.4	2.6	43.7*	13.7*	·	·
COCCCNC(=S)N/N=C/c1ccc(N(C)C)cc1Cl	-8.6	-165.9	40.8	0.8	3.4	-56.9	·	·	·	·
COc1cc2c(c(OC)c1OC)CC(c1ccccc1)=C(c1ccccc1)CC2NC(=O)C(F)(F)F (stereo not given)	0.0	-5.5	·	2.8	·	-5.4	·	·	·	·
SMILES	KLK7 zymogen act	ADAM10 inh	AHR activator	rCAG RNA binder	NR3A LBD binder	ADAM17 inh	rCAG binder conf	DNA CAG counter	KLK7 act conf	EDANS interfere	others
O=C(Nc1nccs1)c1cc(-c2ccco2)nc2ccccc12	15.5*	-199.4	28.6	37.7*	-1.7	-55.8	25.2	17.3*	0.9	-2.1
O=C(NCCCCC(NC(=O)c1ccccc1)C(=O)O)OCc1ccccc1 (stereo not given)	0.0	-0.9	·	7.0	·	-2.8	·	·	·	·
COc1ccc([C@H]2CC(=O)C=C(c3ccc(OC)c(F)c3)C2)cc1	-0.1	-7.4	·	-0.6	0.3	-7.0	·	·	·	·
Cc1cccn2c(=O)c3cc(C#N)c(=NC(=O)c4ccccc4)n(Cc4ccco4)c3nc12	45.0*	i	5.2	35.5*	-6.3	i	27.0	10.9*	26.7*	17.0*	EDANS interf=7.82*
CCn1c2ccccc2c2cc(NC(=O)CSc3nnc(-c4ccc(OC)c(OC)c4)n3N)ccc21	0.1	1.9	32.6	-3.0	-0.9	-7.0	·	·	·	·
COc1ccc(CC2CCN(c3ncnc4sccc34)CC2)cc1	·	4.3	·	·	·	0.4	·	·	·	·
Cc1cccc(C(=O)N=c2c(C#N)cc3c(=O)n4cccc(C)c4nc3n2Cc2ccco2)c1	27.1*	i	-2.9	47.2*	-7.1	i	38.3*	17.6*	15.8*	0.8	EDANS interf=i
COc1cc2c(cc1OC)C(c1ccccc1)N(Cc1ccc(S(=O)(=O)NC(=O)c3ccco3)cc1)CC2 (stereo not given)	29.4*	-72.5	·	39.8*	·	-19.3	39.4*	11.3*	5.2	7.1*
